MARV entry inh: blocks Marburg virus binding to or entry into cells | Marburg virus pseudotyped entry inhibition, cell reporter | Potency, µM (highest dose often 37.8 µM), hits mostly inhibitors | 1.8% of 300,000 active; calls by dose curve; tested in HEK293 cells
VACV Venus inh: vaccinia inhibition (Venus reporter); Vaccinia virus Venus reporter expression, fluorescence; Potency, µM (doses to about 36.5 µM), most hits filed as inhibitors; 0.46% of 330,000 active; AID 720580; calls by dose curve; tested in A549 cells; also: nearly all actives have a fitted effect of over 30% in size
VACV mCherry inh: vaccinia inhibition (mCherry reporter); Vaccinia virus mCherry reporter infection, fluorescence; Potency, µM (titrated, usually from 36.5 µM), actives largely listed as inhibitors; 0.63% of 310,000 active; calls by dose curve; tested in A549 cells; also: nearly all actives have a fitted effect of over 35% in size
LASV entry inh: inhibitors of Lassa virus binding or cell entry. AID 540256. Potency, µM (titrated, usually from 37.9 µM), usual class: inhibitors. Lassa virus pseudotype entry inhibition, cell reporter. 1.2% of 300,000 active; calls by dose curve; tested in HEK293 cells; also: nearly all actives have a fitted effect of over 50% in size
Large screens that a line does not name were inactive; ! = not confirmed by another sample. Only some compounds are listed: those with a hit (about 2.5% of all), similar ones and a draw of the others.

Clc1ccc(/C=C/c2ccnc3ccccc23)c(Cl)c1	VACV Venus inh inconclusive (no result: MARV entry inh, LASV entry inh)
Oc1cccc(-c2nc3c4c(ncn3n2)-c2ccccc2CC42CCCC2)c1	MARV entry inh 23µM, VACV Venus inh 18µM, VACV mCherry inh 13µM
COc1ccccc1CN1CCC2(CCC(CNC(=O)c3ccccc3N(C)C)O2)CC1 (stereo not given)	none (no result: MARV entry inh, LASV entry inh)
C=C1CC2C(CCC3(C)C2CCC3(O)C(C)=O)C2(C)CCC(=O)C=C12 (stereo not given)	MARV entry inh inconclusive, VACV Venus inh inconclusive, LASV entry inh 5.62µM
O=c1cc(-c2ccccc2)cc(-c2ccccc2)n1O	VACV Venus inh inconclusive, VACV mCherry inh 14µM (no result: MARV entry inh, LASV entry inh)
COC(=O)[C@@H]1C[C@]2(OC(=O)c3ccccc3)C=CC(=O)C[C@@H]2N1C(=O)OCc1ccccc1	MARV entry inh inconclusive, LASV entry inh 7.3µM
COC(=O)c1ccccc1-c1cc(C)cc2c1OC(CNC(=O)C1CCCO1)C2 (stereo not given)	none (no result: MARV entry inh, LASV entry inh)
S=c1sc2c(Cl)ncnc2n1-c1ccccc1	MARV entry inh 23µM, LASV entry inh 23µM (no result: VACV Venus inh, VACV mCherry inh)
Cn1c(SCC(=O)N/N=C/c2ccc([N+](=O)[O-])s2)nnc1-c1ccc(Cl)cc1	MARV entry inh 12µM, LASV entry inh inconclusive
CC1CN(CC(=O)NCCC2COc3ccccc3O2)Cc2cc(Cl)ccc2O1 (stereo not given)	none (no result: MARV entry inh, LASV entry inh)
O=C(Nc1ccc(S(=O)(=O)N2CCOCC2)cc1)c1ccc(CN2CCc3ccccc3C2)cc1	MARV entry inh 2.5µM, VACV Venus inh inconclusive, LASV entry inh 10µM (no result: VACV mCherry inh)
COC(=O)Nc1nc2ccc(C(=O)c3ccccc3)cc2[nH]1	none (no result: MARV entry inh, LASV entry inh)
CO[C@H](C1CCCCC1)[C@H](C)C=CCC(=O)OCCCc1ccccc1	LASV entry inh inconclusive (no result: VACV Venus inh, VACV mCherry inh)
CCOc1cccc(CNCCc2c(C)[nH]c3ccc(OC(F)(F)F)cc23)c1O	VACV Venus inh 10µM, VACV mCherry inh inconclusive (no result: MARV entry inh, LASV entry inh)
COc1cccc(CN2C(=O)NC(C)(C3CCN(Cc4cc(F)cc(F)c4)CC3)C2=O)c1OC (stereo not given)	none (no result: MARV entry inh, LASV entry inh)
NNC(=O)c1ccc(C(=O)N(c2ccccc2)c2ccccc2)cc1	none (no result: MARV entry inh, LASV entry inh)
COc1ccc(COC(=O)N/N=C(\C)CC(=O)Nc2c(C)cc(C)cc2C)cc1	LASV entry inh 7.3µM
Clc1ccc2nc(C3CCN(Cc4ccccc4)CC3)[nH]c2c1	MARV entry inh inconclusive, LASV entry inh inconclusive
Cc1ccc(C(=O)N/N=C\c2ccc([N+](=O)[O-])s2)cn1	LASV entry inh inconclusive
C=CC[C@@H]1C=C[C@H](ON=C[C@@H](C)[C@H](OCc2ccccc2)C(C)C)[C@H](CO)O1	LASV entry inh inconclusive (no result: VACV Venus inh, VACV mCherry inh)
CCC(C)(C)c1ccc(OCCCC[n+]2ccc(C)cc2)c(C(C)(C)CC)c1	MARV entry inh 21µM, LASV entry inh inconclusive (no result: VACV Venus inh, VACV mCherry inh)
O=C(Nc1ccc(Oc2cccnc2)nc1)c1ccc(C(F)(F)F)cc1	MARV entry inh 5.62µM
CCCCCN(C(=O)CCC(=O)OCc1ccccc1Cl)c1c(N)n(CCCC)c(=O)[nH]c1=O	MARV entry inh inconclusive, VACV mCherry inh inconclusive
CN1CCc2cc3c(cc2C1O)OCO3 (stereo not given)	none (no result: MARV entry inh, LASV entry inh)
COc1ccc(OC)c(C(Cc2ccnc3ccccc23)Cc2ccnc3ccccc23)c1	none (no result: MARV entry inh, LASV entry inh)
COc1cc(CCN2C(=O)NC(c3cccc(C(F)(F)F)c3)C(C(C)=O)=C2C)cc(OC)c1OC (stereo not given)	none (no result: VACV Venus inh, VACV mCherry inh)
S=C(NCc1ccccn1)Nc1cccc(Cl)c1	none
CC(C)CO/N=C1\C[C@@H](O)[C@@H](O)[C@@H]2[C@@H]3C(=O)N(C4CCCCC4)C(=O)[C@@H]3CC[C@H]12	none (no result: VACV Venus inh, VACV mCherry inh, LASV entry inh)
CN1CCCc2cc(/C=C/c3ccnc4ccccc34)ccc21	none (no result: MARV entry inh, LASV entry inh)
CN(C)C(=O)Oc1ccc(-c2cn3cc(C(F)(F)F)ccc3n2)cc1	none
CC(C)(C)c1ccc(Cn2c(=O)cnc3ccccc32)cc1	MARV entry inh inconclusive, VACV mCherry inh inconclusive, LASV entry inh 10µM
C=CC[n+]1cccc2cc(Br)ccc21	none (no result: MARV entry inh, LASV entry inh)
O=S(=O)(c1ccccc1)N(CC(O)Cn1c2ccccc2c2ccccc21)c1ccccc1 (stereo not given)	MARV entry inh inconclusive, VACV Venus inh 10µM, LASV entry inh inconclusive (no result: VACV mCherry inh)
COc1cccc(/C=C/c2ccnc3ccccc23)c1OC	none (no result: MARV entry inh, LASV entry inh)
CCCS(=O)(=O)NCc1c(C)ncc2c1CCN(C(=O)/C=C/c1ccc(F)cc1F)C2	none (no result: MARV entry inh, LASV entry inh)
CC(=O)N1c2ccccc2[C@H](C)[C@H]1C	none (no result: MARV entry inh, LASV entry inh)
Cc1nc(C)c(CC(=O)N2CCOc3ccc(CN4CCOCC4)cc3C2)s1	none (no result: MARV entry inh, LASV entry inh)
O=C(CCl)Nc1c[nH]c(=O)[nH]c1=O	MARV entry inh inconclusive, VACV Venus inh 7.9µM, VACV mCherry inh 7.1µM, LASV entry inh inconclusive
CCCCCCCCCC(=O)N/N=C(\C)c1cccnc1	VACV Venus inh inconclusive
O=C(Nc1ccccc1N1CCOCC1)c1cccc([N+](=O)[O-])c1	none
Cc1cc(C(=O)NCC2CCC3(CCN(Cc4ccc5ccccc5c4)CC3)O2)n(C)n1 (stereo not given)	none (no result: MARV entry inh, LASV entry inh)
O=C(CSc1nc2c(sc3ccccc32)c(=O)n1CCCN1CCOCC1)NC1CCCC1	MARV entry inh 8.2µM (no result: VACV Venus inh, VACV mCherry inh)
N#CC1=C(N)C(C#N)(C#N)[C@H](c2ccoc2)[C@H]2CN(Cc3ccccc3)CC=C12	MARV entry inh 6.31µM, VACV Venus inh inconclusive (no result: VACV mCherry inh)
O=C(OCC(F)(F)F)c1cccc(COc2ccc3ccccc3c2)c1	MARV entry inh 1.26µM, VACV Venus inh inconclusive, LASV entry inh inconclusive (no result: VACV mCherry inh)
O=C(Nc1ncc(Cc2ccc(SC(F)F)cc2)s1)c1ccc(OC(F)F)cc1	MARV entry inh 5.62µM, VACV Venus inh inconclusive, LASV entry inh inconclusive
Cc1nc2n(c(=O)c1CCN1CCC(c3noc4cc(F)ccc34)CC1)CCCC2	MARV entry inh 11µM (no result: LASV entry inh)
O=C(C[n+]1cccc2cccc(O)c21)c1ccccc1	none (no result: MARV entry inh, LASV entry inh)
CC(=O)Nc1sc2c(c1C(c1ccc(Cl)cc1)N1CCOCC1)CCCC2 (stereo not given)	MARV entry inh inconclusive, LASV entry inh inconclusive
CCN(CC)c1ccc(C(=O)Nc2ccc3nc(N(CC)CC)cc(C)c3c2)cc1	MARV entry inh 11µM, LASV entry inh inconclusive
O=C(c1ccco1)N1CCN(C(=O)c2ccc(COc3ccc4c(c3)CCC4)o2)CC1	MARV entry inh inconclusive, VACV Venus inh inconclusive, LASV entry inh 14.1µM
Cc1cc(-c2ccccc2)nc(N/N=C/c2ccc(O)cc2)n1	MARV entry inh inconclusive, VACV mCherry inh 8.91µM, LASV entry inh 8.91µM
COc1ccc(S(=O)(=O)Nc2ccccc2C(=O)Nc2nc(-c3ccc(F)cc3)cs2)cc1OC	MARV entry inh inconclusive, VACV Venus inh inconclusive, VACV mCherry inh inconclusive, LASV entry inh 11.2µM
CC1CCCN(CC(O)COC(c2ccccc2)c2ccccc2)C1 (stereo not given)	MARV entry inh 3.98µM, LASV entry inh inconclusive
O=C(Nc1ccccc1N1CCOCC1)c1ccc([N+](=O)[O-])o1	MARV entry inh inconclusive, VACV Venus inh inconclusive, VACV mCherry inh 11.2µM, LASV entry inh inconclusive
CCc1ccn2cc(-c3ccc4c(c3)OCO4)nc2c1	MARV entry inh inconclusive, LASV entry inh 0.89µM
CCN(CC)S(=O)(=O)c1ccc(Oc2ccc(S(=O)(=O)N(CC)CC)cc2)cc1	MARV entry inh inconclusive, LASV entry inh 15µM (no result: VACV Venus inh, VACV mCherry inh)
COc1cccc(N/N=C/c2cccc(Br)c2O)c1	MARV entry inh 11.2µM, VACV mCherry inh inconclusive
Cc1ccc(N=Cc2ccc(N(C)C)cc2)cc1	VACV Venus inh 3.55µM (no result: VACV mCherry inh)

Source: PubChem BioAssay
